Bioassay records (PubChem BioAssay)
Compounds with a hit are over-represented: about 4.7% of the library has one in this group of screens.
TRHR PAM = allosterically enhances the human TRH receptor; P34981; TRHR cells, fluo-8 calcium fluorescence, EC20 TRH enhancement; enhancement, % at 2 µM; 360,000 compounds, 0.66% hits; AID 493056; in the data active means enhancement above about 30%; further: 0% is about no effect
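TRHR-expressing cells loaded with fluo-8 calcium dye were read kinetically (ex 480/em 530) during compound addition, then stimulated with an EC20 of TRH (10 nM final). Enhancement of the Gq-mediated intracellular calcium response was scored.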
D1 antagonist = human D1 dopamine receptor antagonism | HEK293 TREx D1 cells, calcium flux, dopamine EC80; hits give low values | 360,000 compounds, 3.2% hits | activity change, negative = inhibition, % at 10 µM; in the data active means activity change below about -30%; further: on the % scale 0 is the no-effect control and ±100 the full control effect
Target sequence (P21728 whole entry, looked up): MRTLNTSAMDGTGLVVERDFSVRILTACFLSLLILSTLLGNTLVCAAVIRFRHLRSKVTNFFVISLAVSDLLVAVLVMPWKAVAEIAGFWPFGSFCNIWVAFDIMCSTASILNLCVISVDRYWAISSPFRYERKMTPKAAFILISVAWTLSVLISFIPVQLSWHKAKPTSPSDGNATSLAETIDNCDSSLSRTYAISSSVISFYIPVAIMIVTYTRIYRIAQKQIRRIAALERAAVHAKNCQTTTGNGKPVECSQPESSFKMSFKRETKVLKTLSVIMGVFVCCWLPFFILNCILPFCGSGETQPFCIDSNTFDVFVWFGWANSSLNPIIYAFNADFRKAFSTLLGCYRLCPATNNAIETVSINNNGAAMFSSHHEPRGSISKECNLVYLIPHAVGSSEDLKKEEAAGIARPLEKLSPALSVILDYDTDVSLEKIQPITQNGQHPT
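Inducible Hek293 Trex D1 cells (tetracycline, overnight, 30 C). Calcium dye 30–90 min RT. Antagonist mode: EC80 dopamine added after 180 s compound read.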
D1 agonist = agonists of human D1 dopamine receptor | P21728 | HEK293 T-REx D1 cells, calcium flux, agonist mode | activation, % at 2 µM | 360,000 compounds, 1% hits | AID 504660; further: 0% is about no effect
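Agonism was scored from calcium flux recorded over 180 s (1 read/s) after pintool compound addition, following a 10-cycle baseline. Cells were inducible force-coupled HEK293 TREx D1, plated overnight at 30 C and loaded with no-wash calcium dye.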
D1 potentiator = enhances dopamine response at the human D1 receptor; P21728; HEK293 TREx D1 cells, calcium flux, dopamine EC20 potentiation; potentiation, % at 10 µM; 360,000 compounds, 0.036% hits; AID 504651; in the data active means potentiation above about 30%; further: 0% is about no effect
TRHR ag = activates the human TRH receptor | P34981 | TRHR cells, calcium flux fluo-8, FDSS agonist mode | activation, % at 2 µM | 360,000 compounds, 0.18% hits; further: 0% is about no effect
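TRHR-expressing cells loaded with fluo-8 calcium dye; 23 nL library compound pin-transferred, kinetic FDSS fluorescence (Ex 480/Em 530) recorded about 180 s for agonist-induced calcium release, before a 10 nM TRH EC20 addition for potentiator mode.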
Numbers without * were called inactive; . = not tested or not shown. Unless noted, no stated cut-off is given here; in the data, active means activation above about 30%; inactive means the rest.

SMILES	TRHR PAM	D1 antagonist	D1 agonist	D1 potentiator	TRHR ag
COc1ccccc1OCCNC(=O)C(CCSC)NC(=O)c1ccccc1Cl (stereo not drawn)	5	-21	3	0	0
OC(COc1ccccc1Cl)CN1CCN(CC(O)COc2ccccc2Cl)CC1 (stereo not drawn)	-5	-82*	99*	-6	3
CCCC(=O)N1CC(=O)Nc2ccc(C)cc2C1c1ccc(F)cc1 (stereo not drawn)	4	-88*	-1	-7	-1
CCCCn1c(-c2csc(CCC)c2)n[nH]c1=S	-5	-13	57*	-3	-2
O=C(COc1ccc(Br)cc1CNCCc1ccccc1)NCc1ccccc1	-3	.	28	-8	2
Cc1onc(-c2ccccc2)c1C(=O)NNC(=S)NC(=O)/C=C/c1ccccc1	14	-8	34*	-3	5
Cc1cc(C)c(S(=O)(=O)NCC(c2ccco2)N2CCN(c3ccccc3)CC2)c(C)c1 (stereo not drawn)	-9	.	-2	-5	0
Cc1ccc(C2CC(=O)N(Cc3ccccc3)c3c2c(C)nn3-c2nc(C)cc(C)n2)cc1 (stereo not drawn)	7	2	0	2	-1
CCOc1cc(CNC(=O)NC2COc3ccccc3C2)cc(OCC)c1OCC (stereo not drawn)	-2	-19	2	-1	-1
COc1ccccc1CNS(=O)(=O)c1ccc(-c2cc(C(F)(F)F)on2)s1	2	-3	33*	-2	2
CCCn1nc2cc(C(=O)NCC34CC5CC(CC(C5)C3)C4)ccc2c1OCC	5	3	6	0	-1
O=C(Cn1cc(C(=O)C2CCCCC2)c2ccccc21)Nc1ccccc1Cl	4	0	5	-6	0
COc1ccc(Cl)cc1NC(=O)CN(C)C(=O)c1cc2c(s1)CCCC2	2	-38*	6	-5	0
Cc1c(Cl)cccc1NC(=O)Nc1cc(C(C)(C)C)on1	6	5	11	5	1
Cc1nn(-c2ccccc2)c2c1N(CCCC(=O)NCc1ccc(Cl)cc1)C(=O)CS2	2	-48*	1	-4	0
CCC1=NN2C(=N)/C(=C/c3ccc(OS(=O)(=O)c4ccccc4)c(OC)c3)C(=O)N=C2S1	-9	-1	0	5	0
N#Cc1ccc(OC(=O)c2cc(-c3ccc4c(c3)OCCO4)on2)cc1	6	-8	33*	0	-1
CCN1C(=NCc2cc(OC)c(OC)c(OC)c2)N[C@@H](c2cccc(F)c2)C(C(=O)OC)=C1C	-4	-2	2	-1	0
Cc1nc(-n2[nH]c3c(c2=O)CCCC3)[nH]c(=O)c1Cc1ccccc1	4	-3	61*	1	0
CCOc1ccc(/C=C/C(=O)OCC(=O)NCCc2ccc(OCC)c(OCC)c2)cc1OC	-2	10	0	-2	0
O=C(Nc1cccc(Cl)c1)Nc1cnccn1	-6	-45*	13	-7	0
CCOCN(C(=O)Cn1cnc2cc(C)c(C)cc21)c1c(C)cccc1CC	-3	2	7	0	0
COC(=O)c1ccc(Cn2cc(C(F)(F)F)ccc2=O)cc1	-3	-1	4	-5	1
CCCc1nnc(N2C(=O)c3oc4ccc(F)cc4c(=O)c3C2c2ccc(C(=O)OC)cc2)s1 (stereo not drawn)	8	-11	3	-5	0
CCOC(=O)C1CCCN(S(=O)(=O)c2ccc3c4c(cccc24)C(=O)N3CC)C1 (stereo not drawn)	-4	-32*	10	.	0
C=CCSc1nnc(N2C(=O)C(O)=C(C(=O)c3ccco3)C2c2ccccc2F)s1 (stereo not drawn)	1	15	27	-2	12
CCc1ccc(-c2cc(C(=O)N/N=C/c3c[nH]c4ccccc34)[nH]n2)cc1	36*	-14	3	-6	0
COc1ccc(OC)c(-n2nnnc2SCC(=O)Nc2ccccc2N2CCOCC2)c1	3	-34*	0	-2	0
CCN(CC)CCNC(=O)C(C)c1nn(CC)c(=O)c2ccccc12 (stereo not drawn)	2	-57*	1	3	1
COc1ccccc1CNc1cc(-c2ccccc2)nc2nncn12	-1	-2	-1	-1	-3
